# Screening results: PubChem, National Center for Advancing Translational Sciences (NCATS)
# Most compounds without a hit are left out; they make up all but 21% or so of the library.
# DT40 TDP1 CPT – growth inhibition of DT40 Tdp1-/-;hTDP1 cells with camptothecin (screen for TDP1 inhibitors). chicken DT40 Tdp1-/-;hTDP1 cells + 20 nM CPT, ATP luminescence, 48 h. Potency, µM (top dose mostly 46.2 µM), most hits filed as inhibitors. 420,000 compounds, 12% hits. AID 686979; further: nearly all actives have a fitted effect of over 55% in size
#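 Chicken DT40 Tdp1-/- cells stably complemented with human TDP1 were seeded at 400 cells/well in medium containing 20 nM camptothecin, exposed to pin-transferred compounds, and grown at 37 °C for at least 48 hr. Viability was read as ATP luminescence.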
# D3 antag – antagonists of human D3 dopamine receptor; AID 652054; D3R cells, DiscoveRx beta-arrestin luminescence, antagonist mode; active compounds read low; 360,000 compounds, 2.5% hits; max response, negative = inhibition, %; in the data active means max response below about -50%; inconclusive means no clear call, values can overlap the other calls
# Target sequence (P35462 whole entry, looked up): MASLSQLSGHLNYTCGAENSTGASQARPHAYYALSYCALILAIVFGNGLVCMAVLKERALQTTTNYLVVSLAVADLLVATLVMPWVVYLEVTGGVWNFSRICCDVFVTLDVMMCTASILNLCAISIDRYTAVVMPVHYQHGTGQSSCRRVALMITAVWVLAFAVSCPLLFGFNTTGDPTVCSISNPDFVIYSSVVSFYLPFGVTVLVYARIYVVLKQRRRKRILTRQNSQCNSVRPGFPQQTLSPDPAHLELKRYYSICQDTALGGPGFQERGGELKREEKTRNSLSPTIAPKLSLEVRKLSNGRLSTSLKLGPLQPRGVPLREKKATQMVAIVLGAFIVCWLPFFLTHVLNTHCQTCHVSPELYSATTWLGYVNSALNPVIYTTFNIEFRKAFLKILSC
#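 Cells plated overnight at 1500 cells/well, then exposed to library compounds with dopamine controls for 90 minutes at 37 degrees C. DiscoveRx reagent added for 30–60 minutes at room temperature; luminescence read, quantitative HTS format.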
# ClpP mod – qHTS Assay for Activators of ClpP. ATP-dependent Clp protease proteolytic subunit (Bacillus subtilis (strain 168)), P80244. purified B. subtilis ClpP, FRET peptide cleavage, 20 min. Potency, µM (doses to about 57.5 µM). 340,000 compounds, 1.9% hits; active means well fitted falling curve with a large enough effect; inconclusive means small, poorly fitted or top-dose-only effect; inactive means no such curve, though single readings can be large or run the other way; further: the source files actives as falling curves though it sought activators and does not explain the sign; nearly all actives have a fitted effect of over 65% in size
# Target sequence (P80244 whole entry, looked up): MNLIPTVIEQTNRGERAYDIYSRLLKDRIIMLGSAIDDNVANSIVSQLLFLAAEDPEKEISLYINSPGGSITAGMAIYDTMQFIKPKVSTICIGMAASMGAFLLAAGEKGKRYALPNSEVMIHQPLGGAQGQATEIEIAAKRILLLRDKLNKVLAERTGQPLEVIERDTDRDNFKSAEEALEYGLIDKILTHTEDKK
#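 Buffer: 100 mM Tris/HCl pH8, 100 mM KCl, 0.05% low protease BSA, 2.5% glycerol, 0.01% Tween-20. ClpP 10 microg/mL final; 20 min RT; delta FRET normalized to ADEP and DMSO controls.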
# IL-1B inflam inh – blocks inflammasome-driven IL-1 beta release; 360,000 compounds, 4.7% hits; AID 743279; THP-1 LPS/ATP IL-1B secretion, AlphaLISA, 16 h; active compounds read low; activity change, % at 57.5 µM; in the data active means activity change below about -50%; inconclusive means mostly about -30% to -49%
#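 THP-1 cells pretreated 1 hr with compounds (up to 57.5 uM final), then stimulated with LPS (250 ng/mL final) plus ATP (1.25 mM final); secreted IL-1B measured by AlphaLISA after 16 hr, decreased signal indicating inhibition.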
# D3 ag – D3 dopamine receptor (human) agonism; P35462; D3R DiscoveRx beta-arrestin cells, luminescence, 90 min; max activation, %; 410,000 compounds, 0.58% hits; in the data active means max activation above about 30%
#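 Agonist mode: compounds and dopamine controls were applied to plated cells for 90 min at 37 degrees C after an overnight attachment at 1500 cells/well. Luminescent read-out followed 30 - 60 minutes at room temperature with DiscoveRx detection reagent.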
# DT40 TDP1 no CPT – qHTS for Inhibitors of human tyrosyl-DNA phosphodiesterase 1 (TDP1): qHTS in cells in absence of CPT | DT40 Tdp1-/- hTDP1 cells, no CPT, ATP luminescence, 48 h | Potency, µM (top dose mostly 46.2 µM), most hits filed as inhibitors | 420,000 compounds, 15% hits; further: nearly all actives have a fitted effect of over 55% in size
#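 Growth of hTDP1-complemented DT40 Tdp1-knockout cells is measured by ATP luminescence after at least 48 hr compound exposure at 37 °C, with DMSO substituting for the 20 nM CPT used in the parallel screen.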
# Numbers stand for hits; 0 = inactive; ? = inconclusive; - = no result given; [ ] = dose if it differs, or a comment. Unless noted, the call rests on the fitted dose curve; in most records, active means well fitted inhibition curve with a large enough effect; inconclusive means small, poorly fitted or top-dose-only effect; inactive means flat fitted curve, though single readings scatter.
SMILES,DT40 TDP1 CPT,D3 antag,ClpP mod,IL-1B inflam inh,D3 ag,DT40 TDP1 no CPT
COc1cnc(SC)nc1Nc1ccc(C#N)cc1,0,0,?,0,0,?
N#Cc1cc2c(nc1SCC(=O)Nc1sc3c(c1C#N)CCC3)CCCC2,?,0,0,-60,0,12µM
COc1ccccc1NC1=C(Cl)C(=O)N(C2CCCCC2)C1=O,18.4µM,0,0,0,0,25.9µM
CC(=O)Nc1ccc(NC(=O)C2(C)Cc3c(-c4cccc(NC(C)=O)c4)ccnc3O2)cc1 (centres undefined),0,0,0,0,0,0
O=C(N/N=C/c1ccc(Cl)cc1)Nc1ccccc1,?,0,0,0,0,8.2µM
COc1ccc(OCC(=O)N2N=C(C)CC2(O)C(F)(F)F)cc1 (centres undefined),0,?,-,0,0,0
COc1ccc(C(=O)NCCN2CCCC2)cc1,0,-54,0,0,0,0
S=C(NCc1ccccc1)N1CCN(C2CCCCC2)CC1,?,0,0,0,0,?
O=[N+]([O-])c1cc(-c2nc(-c3ccccc3)no2)ccc1NCC1CCCO1 (centres undefined),?,-,0,-,0,?
COc1cc(C=CC(=O)c2ccccc2)cc(OC)c1OC,5.8µM,0,0,-115,0,8.2µM
CCOc1cc2[nH]c(=S)n(CCCOC)c(=O)c2cc1OCC,0,0,0,0,0,?
Cc1nc2ccccc2c(=O)n1NC(=O)c1c(F)cccc1F,0,0,0,0,0,0
CCN1C(=O)/C(=C\c2nc3ccccc3c(=O)n2-c2ccccc2)c2ccccc21,13µM,0,0,?,0,8.2µM
O=C(O)/C=C/c1cn(-c2ccccc2)nc1-c1cc2ccccc2oc1=O,0,0,0,0,0,0
O=S(=O)(c1ccc(F)cc1)c1nc(-c2ccco2)oc1Nc1ccc(F)cc1,?,0,0,?,0,?
CN(C)CCCN(C(=O)c1ccc(S(=O)(=O)N2CCCCCC2)cc1)c1nc2c(F)cccc2s1,?,0,0,0,0,0
COc1ccc([C@H]2CC(=O)C=C(c3cccc(OC(F)(F)F)c3)C2)cc1,23.1µM,0,0,0,0,?
CN(C)c1ccc(/C=C/c2ccnc3c(O)ccc(O)c23)cc1,0,-,0,-,-,0
CCCCN(C)CCCNC(=O)/C=C1\Sc2ccccc2NC1=O,0,0,0,0,0,0
Cc1[nH]n(-c2ccc([N+](=O)[O-])cc2)c(=O)c1C=NCCc1c(C)[nH]c2ccccc12,16µM,0,0,0,0,16µM
COc1ccc(C(=O)CC2(O)C(=O)N(CCc3ccccc3)c3ccc(Br)cc32)cc1OC (centres undefined),16.4µM,-,0,-,0,?
O=C(CCc1nnc2ccc(NCc3ccco3)nn12)Nc1ccc(F)cc1,0,0,0,0,0,0
O=C(COC(=O)C1CC2CCCC(C1)C2=O)Nc1nc(-c2ccc(F)c(F)c2)cs1 (centres undefined),?,0,0,0,0,?
c1ccc(-c2cc(-c3cc(-c4ccccc4)on3)no2)cc1,0,0,0,0,0,?
Cc1sc2ncnc(Sc3ccccc3C(=O)Nc3ccc(Br)cc3)c2c1C,23µM,0,0,0,0,16µM
SMILES,DT40 TDP1 CPT,D3 antag,ClpP mod,IL-1B inflam inh,D3 ag,DT40 TDP1 no CPT
C=CCCC(=O)N1C[C@H]2CON(C)[C@H]2C[C@H]1c1cccc(Br)c1,0,0,0,0,0,0
COc1ccc(CNC(=O)c2[nH]c(C(F)(F)F)nc2-c2ccccc2)cc1OC,0,-58,0,0,0,0
Cc1cccc(NC(=O)[C@@H]2CCCN2S(=O)(=O)c2ccc(Cl)cc2)c1,?,0,0,0,0,0
O=c1[nH]cc(NCCNc2ncc(C(F)(F)F)cc2Cl)c(=O)[nH]1,0,0,0,0,0,0
Cc1cc2c(cc1NS(=O)(=O)c1ccc(Br)cc1)n(C)c(=O)c(=O)n2C,?,-,0,-,0,?
Cn1cccc1CN1CCC[C@]2(N[C@H](c3ccccc3)[C@@H]3C(=O)N(Cc4ccccc4)C(=O)[C@@H]32)C1=O,?,0,0,0,0,?
CCOC(=O)c1c(NC(=O)c2ccc(S(=O)(=O)N3CCOCC3)cc2)sc2c1CCN(C(C)C)C2,?,0,0,?,0,8.2µM
O=C(NCC(c1ccc2c(c1)OCO2)N1CCN(c2ccccc2)CC1)c1ccccc1F (centres undefined),7.3µM,-,0,-,0,12µM
CCN(CC)CCCNC(=S)N(Cc1cccnc1)Cc1cc2cc(C)ccc2[nH]c1=O,0,0,0,0,0,0
CCOC(=O)c1c(C)oc2nc(C)nc(N3CCN(c4cc(Cl)ccc4C)CC3)c12,4.6µM,-,?,-,0,21µM
CCc1ccc(OCCCC(=O)NCc2ccccc2)cc1,29µM,0,0,0,0,21µM
Cn1cc(S(=O)(=O)N2CCCCCC2)cc1C(=O)Nc1ccc(Cl)c(C(F)(F)F)c1,0,-,0,-,0,0
O=C(Nc1ccc2nc(-c3cccs3)c(-c3cccs3)nc2c1)N1CCOCC1,?,0,0,-60,0,13µM
O=C(NC1CCCCC1)n1c(=O)oc2ccc(Cl)cc21,12µM,0,0,0,0,13µM
CCOC(=O)CSc1n[nH]c(-c2cccnc2)n1,0,0,0,-81,0,0
COc1ccc(CCn2c(=O)[nH]c3cc(C(=O)NCCN4CCOCC4)ccc3c2=O)cc1OC,0,0,0,0,0,0
COCCNC(=O)C1CCCN(Cc2ccccc2)CC1 (centres undefined),0,0,0,?,0,0
Cc1cc(Cc2ccc([N+](=O)[O-])cc2)c(C)cn1,0,0,0,0,0,0
